Bioassay records (PubChem)
MCF10A rerep: induces DNA re-replication in MCF 10a normal breast cells; MCF 10A DNA re-replication, Hoechst nuclear intensity, 48 h; Potency, µM (series often up to 46.1 µM), most hits filed as activators; 350,000 tested, 2.9% active; also: nearly all actives have a fitted effect of over 50% in size
SW480 rerep: induces DNA re-replication in SW480 colon adenocarcinoma cells. SW480 DNA re-replication, Hoechst DNA content imaging, 48 h. Potency, µM (doses to about 46.1 µM), usual class: activators. 340,000 tested, 1.8% active. AID 624297; also: nearly all actives have a fitted effect of over 55% in size
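250 cells/well; 23 nL cpd via pin tool; 48 hr, 37 C, 5% CO2; Hoechst 40 min; imager read of total nuclear intensity, ex 405/em 500-530 nm.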
DT40 TDP1 CPT: growth inhibition of DT40 Tdp1-/-;hTDP1 cells with camptothecin (screen for TDP1 inhibitors); Potency, µM (highest dose often 46.2 µM), actives largely listed as inhibitors; chicken DT40 Tdp1-/-;hTDP1 cells + 20 nM CPT, ATP luminescence, 48 h; AID 686979; 420,000 tested, 12% active; also: nearly all actives have a fitted effect of over 55% in size
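Cell growth measured by CellTiter-Glo luminescence after a minimum 48 h, 37 C compound exposure with 20 nM CPT in Tdp1-knockout DT40 cells stably expressing hTDP1, seeded 400/well; qHTS titration format.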
BCR signal inh: blocks chronic active B-cell receptor signaling; ABC-DLBCL IkBa-CBG/CBR reporter, luminescence ratio, 4 h; Potency, µM (highest dose often 46.1 µM), usual class: inhibitors; 340,000 tested, 0.05% active; active = well fitted inhibition curve with a large enough effect in the signal ratio, with a control signal flat, not every such curve was filed as active; inconclusive = small, poorly fitted or top-dose-only effect, or effect the other way, or a change in a side signal; the % refers to the signal ratio
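TMD8 human ABC-DLBCL cells with doxycycline-inducible IκBα–green luciferase fusion and unfused red luciferase, in 0.5% FBS medium; compounds up to 46 uM, 4 h at 37C. Green/red luminescence ratio, filter-overlap corrected, fitted to concentration-response curves.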
DT40 TDP1 no CPT: qHTS for Inhibitors of human tyrosyl-DNA phosphodiesterase 1 (TDP1): qHTS in cells in absence of CPT. DT40 Tdp1-/- hTDP1 cells, no CPT, ATP luminescence, 48 h. Potency, µM (top dose mostly 46.2 µM), usual class: inhibitors. 420,000 tested, 15% active; also: nearly all actives have a fitted effect of over 55% in size
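Cells were dispensed at 400 per well, compounds added by pin tool, plates incubated ≥48 hr at 37 °C, then CellTiter-Glo added for 30 min at room temperature before luminescence reading. Line: DT40 Tdp1-/- complemented with hTDP1; camptothecin omitted.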
IL-1B inflam inh: inhibitors of inflammasome signaling (IL-1 beta secretion) | activity change, % at 57.5 µM | THP-1 LPS/ATP IL-1B secretion, AlphaLISA, 16 h; stronger effect = lower value | AID 743279 | 360,000 tested, 4.7% active; in the data active = activity change below about -50%; inconclusive = mostly about -30% to -49%
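THP-1 cells pretreated 1 hr with compounds (up to 57.5 uM final), then stimulated with LPS (250 ng/mL final) plus ATP (1.25 mM final); secreted IL-1B measured by AlphaLISA after 16 hr, decreased signal indicating inhibition.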
Large screens that a line does not name were inactive. Sampled rows, rich in hits. Any-hit rate of the full collection: about 19%. Unless noted, calls follow the shape of the dose curve; as a rule, active = well fitted curve in the direction sought with a large enough effect; inconclusive = small, poorly fitted or top-dose-only effect, or another doubt; inactive = no such curve, though single readings can be large; an effect the other way counts as inactive or inconclusive.

CCOC(=O)c1sc(NC(=O)c2cccc(S(=O)(=O)N3CCc4ccccc43)c2)c(C#N)c1C	DT40 TDP1 CPT 5.8µM, DT40 TDP1 no CPT 2.91µM
Cc1nc(Nc2ccc(Cl)cc2)c2nnn(Cc3ccccc3)c2n1	MCF10A rerep 23µM, DT40 TDP1 CPT inconclusive, DT40 TDP1 no CPT inconclusive
CCc1cccc(OCCOC(=O)CNS(=O)(=O)c2ccc(NC(C)=O)cc2)c1	none
CCc1ccc(S(=O)(=O)NCc2ccc3c(c2)CCN3C(=O)c2ccc(C)cc2)cc1	DT40 TDP1 CPT 7.3µM, DT40 TDP1 no CPT 8.2µM (no result: MCF10A rerep, SW480 rerep, BCR signal inh, IL-1B inflam inh)
Cc1ccc(NC(=O)C(=Cc2ccc(C(=O)O)cc2)C(=O)Nc2ccc(C)cc2C)c(C)c1	MCF10A rerep 2.6µM, SW480 rerep 18µM, DT40 TDP1 CPT 5.2µM, BCR signal inh inconclusive, DT40 TDP1 no CPT 2.9µM, IL-1B inflam inh -100
Cc1cc(=O)n2nc(N3CCCC(C(=O)NCCCN4C(C)CCCC4C)C3)sc2n1 (configuration not stated)	none (no result: MCF10A rerep, SW480 rerep, BCR signal inh)
CCc1ccc(Cn2c(CNS(=O)(=O)c3ccc4c(c3)CCCC4)nc3cccnc32)cc1	DT40 TDP1 CPT inconclusive, DT40 TDP1 no CPT 16µM (no result: MCF10A rerep, SW480 rerep, BCR signal inh, IL-1B inflam inh)
N#Cc1nc(COc2ccc(F)cc2)oc1NCCCn1ccnc1	DT40 TDP1 no CPT inconclusive
O=C(CN(C(=O)CSc1nnc(COc2ccccc2)o1)c1ccc(F)cc1)NC1CCCC1	DT40 TDP1 CPT inconclusive, DT40 TDP1 no CPT inconclusive
COc1ccc(CN2CCN(C(=O)CCC(=O)Nc3nnc(C4CCCCC4)s3)CC2)cc1F	MCF10A rerep inconclusive, DT40 TDP1 CPT 16.4µM, BCR signal inh inconclusive, DT40 TDP1 no CPT inconclusive
O=C(c1nc[nH]c1C(=O)N1CCN(c2ccccc2)CC1)N1CCN(c2ccccc2)CC1	DT40 TDP1 CPT 13µM
COCCNC(=O)C1CCCN(Cc2ccc(-c3ccccc3)cc2)CC1 (configuration not stated)	DT40 TDP1 CPT inconclusive (no result: MCF10A rerep, SW480 rerep, BCR signal inh)
Cc1cc(C)cc(NS(=O)(=O)c2ccc(-n3cccn3)cc2)c1	DT40 TDP1 CPT 16µM, DT40 TDP1 no CPT inconclusive (no result: MCF10A rerep, SW480 rerep, BCR signal inh, IL-1B inflam inh)
CO[C@@H]1CN(C)C(=O)c2ccc(NS(=O)(=O)c3c(C)noc3C)cc2OC[C@@H](C)NC[C@@H]1C	none (no result: MCF10A rerep, SW480 rerep, BCR signal inh)
O=C(CCc1ccccn1)NC1CCCc2c1cnn2-c1ccc(F)cc1F (configuration not stated)	BCR signal inh inconclusive, DT40 TDP1 no CPT inconclusive
CS(=O)(=O)N1N=C(c2ccco2)CC1c1ccccc1Cl (configuration not stated)	BCR signal inh inconclusive
COc1ccc(S(=O)(=O)Nc2ccccc2)cc1	none (no result: BCR signal inh)
N#CC1=C(N)N2C(=C(C#N)C13CCCCC3)SC1CCCCC12O (configuration not stated)	MCF10A rerep inconclusive, DT40 TDP1 CPT 10.3µM, BCR signal inh inconclusive, DT40 TDP1 no CPT 13µM
O=C(/C=C/c1ccccc1)C1=C(O)C(=O)N(CCO)C1c1ccccc1[N+](=O)[O-] (configuration not stated)	DT40 TDP1 no CPT inconclusive
CCOC(=O)C(NC(=O)NCc1cccc(C(F)(F)F)c1)(OCC)C(F)(F)F (configuration not stated)	BCR signal inh inconclusive
COc1ccc(C(C)(O)c2nc(-c3cnc4ccccc4c3)cs2)cc1 (configuration not stated)	DT40 TDP1 CPT inconclusive, DT40 TDP1 no CPT inconclusive (no result: MCF10A rerep, SW480 rerep, BCR signal inh)
Cc1nn(-c2ccccc2)c(N2CCCC2)c1/C=N/NC(=O)c1cc(-c2ccccc2)nc2ccccc12	MCF10A rerep inconclusive, DT40 TDP1 CPT inconclusive, DT40 TDP1 no CPT inconclusive
CC(=NNC(=S)Nc1cccc(C)c1)c1ccccn1	MCF10A rerep inconclusive, SW480 rerep inconclusive, DT40 TDP1 CPT 0.018µM, DT40 TDP1 no CPT 0.033µM (no result: BCR signal inh)
Cc1ccc(S(=O)(=O)N(CC(=O)N2CCc3ccccc3C2)c2ccc(Cl)c(Cl)c2)cc1	SW480 rerep inconclusive, DT40 TDP1 CPT inconclusive, BCR signal inh inconclusive, DT40 TDP1 no CPT inconclusive, IL-1B inflam inh inconclusive
COc1cccc(C(=O)Nn2cnnc2)c1OC	none
CCN1/C(=C/C=C/C=C/C=C/c2sc3ccccc3[n+]2CC)Sc2ccccc21	MCF10A rerep inconclusive, DT40 TDP1 CPT 0.52µM, DT40 TDP1 no CPT 0.23µM, IL-1B inflam inh inconclusive
NC1=NN(c2c(Cl)cc(Cl)cc2Cl)C(=O)C1	none (no result: BCR signal inh)
CCOc1cccc(-c2c(C(=O)N/N=C/c3cccs3)nnn2-c2nonc2N)c1	SW480 rerep inconclusive, BCR signal inh inconclusive
CC(C)(C)N(Cc1ccccc1)C(=O)CN1C(=O)NC2(CCCCCC2)C1=O	DT40 TDP1 CPT inconclusive
COc1ccc(/C(C)=N/Nc2ncc(Cl)cc2Cl)c(O)c1	MCF10A rerep 16µM, SW480 rerep inconclusive, DT40 TDP1 CPT inconclusive, BCR signal inh inconclusive, DT40 TDP1 no CPT 0.0082µM
C[C@H](NC(=O)c1nc[nH]c1C(=O)N1CCN(c2ccccc2)CC1)C(=O)OCc1ccccc1	MCF10A rerep inconclusive, DT40 TDP1 CPT 18µM, BCR signal inh inconclusive, DT40 TDP1 no CPT inconclusive
CCOC(=O)Cn1c(S(=O)(=O)Cc2ccccc2Cl)nc(-c2ccccc2)c1-c1ccccc1	MCF10A rerep inconclusive, DT40 TDP1 CPT 16.4µM, BCR signal inh inconclusive, DT40 TDP1 no CPT 14.6µM
O=C1N(C2CCCC2)C[C@@H]2C[C@@H](c3cccn3-c3ccccn3)N3CCC[C@@]123	none
Cc1oc2ncn(CC(C)C)c(=O)c2c1C(=O)Nc1cccc(C(F)(F)F)c1	none (no result: MCF10A rerep, SW480 rerep, BCR signal inh, IL-1B inflam inh)
Cc1nc(Nc2cc(F)ccc2C)c2nnn(Cc3ccccc3)c2n1	DT40 TDP1 CPT inconclusive, BCR signal inh inconclusive, DT40 TDP1 no CPT 21µM, IL-1B inflam inh inconclusive
COc1ccc(-c2nnc(SCC(=O)N(C)C3CCCCC3)o2)cc1OC	DT40 TDP1 CPT 16.4µM, DT40 TDP1 no CPT 11.6µM (no result: MCF10A rerep, SW480 rerep, BCR signal inh, IL-1B inflam inh)
